Calls of active or inactive are those of the source.

From PubChem BioAssay come the findings set out here.

Test [1] has as its target Albumin (Bos taurus) (UniProt P02769). Put plainly: bovine serum albumin binders on microarray, profiling panel, artefact control for SMM control protein annotation, biochemical, small-molecule microarray, Alexa647 label, 635/667 nm fluorescence (AID 1118).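 Further: score merges 667 nm emission intensity and signal-to-noise per printed compound spot.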 The following applies: BSA-A647 binding, fluorescence 635 nm, higher = more signal.
A short description of test [2]: small-molecule microarray binders of probe aXIP, primary screen, biochemical, NeuroSMM set, 635/667 nm fluorescence (AID 1119).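 Further: probe is the protein aXip251-270 applied at 1 µg/mL to compound-printed slides; binding of probe to printed compounds measured as 667 nm fluorescence plus signal to noise.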 The settings on record: higher = more signal, called active from +8 up or from −8 down.
Test [3] can be described thus: small-molecule binders of probe aNOTCH3, primary screen, biochemical, small-molecule microarray, 635/667 nm fluorescence (AID 1120).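 Further: probe is a biotin-tagged antibody raised against NOTCH3 rather than NOTCH3 protein; score merges spot fluorescence near 667 nm with spot signal to noise.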 The following applies: higher = more signal.
Test [4] can be described thus: small-molecule binders of probe aNOTCH2, primary screen, biochemical, small-molecule microarray, 635/667 nm fluorescence (AID 1121).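 Further: score merges feature fluorescence read at 667 nm with its signal to noise.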 The following applies: higher = more signal.
The target in test [5] is Carbonic anhydrase 2 (Homo sapiens) (UniProt P00918). Put plainly: CAII small-molecule binders, profiling panel, biochemical, small-molecule microarray, Alexa647-labelled CAII (AID 1122). The following applies: CAII-A647 binding fluorescence, higher = more signal.
Test [6] is described as follows: COS7 lysate on small-molecule microarray, probe aHis, 635 nm (AID 1123).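 Further: z-score combines 667nm fluorescence intensity with signal-to-noise per printed compound spot.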 The following applies: COS7 cell lysate, fluorescence, higher = more signal.
Test [7] in a line: compound binding in COS7 lysate, probe aLAP1, primary screen, cell lysate, small-molecule microarray (AID 1124).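 Further: lysate comes from COS7 cells expressing LAP1 and is applied at 0.3 µg/mL; score merges spot fluorescence near 667 nm with signal-to-noise over triplicate slides.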 The settings on record: probe aLAP1, fluorescence, higher = more signal.
Test [8] relates to Sam68 (KHDRBS1). Nature of the test: Sam68 small-molecule binders, primary screen, biochemical, small-molecule microarray, 635 nm fluorescence (AID 1125).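 Further: score merges 667 nm channel intensity with signal to noise over triplicate slides.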 The settings on record: small-molecule microarray binding, higher = more signal.
Test [9] deals with Chordin-like protein 2 (CHRDL2). Put plainly: CHRDL2 small-molecule binders, primary screen, biochemical, small-molecule microarray, 635 nm fluorescence (AID 1126).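 Further: printed compound slides probed with Chrdl2 protein at 4 µg/mL for 1 h at 4 C; score merges 667 nm emission intensity with signal to noise over three replicate slides.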 The settings on record: small-molecule microarray binding, fluorescence 635 nm; higher = more signal.
For test [10], the target named is Concanavalin-A (Canavalia ensiformis) (UniProt P02866). Put plainly: ConA small-molecule binders, primary screen, artefact control for SMM control protein annotation, biochemical, small-molecule microarray, Alexa647 label, 635 nm (AID 1127).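 Further: z combines 667 nm emission intensity with signal-to-noise across three replicate slides.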 The following applies: ConA-A647 binding fluorescence, higher = more signal.
Test [11] in a line: anti-His antibody binders, primary screen, artefact control for SMM control protein annotation, biochemical, small-molecule microarray, 635 nm fluorescence (AID 1128).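 Further: score merges feature fluorescence with signal-to-noise for each printed compound spot.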 The following applies: anti-His Alexa647 antibody binding, higher = more signal.
Test [12] relates to Human papillomavirus type 1a E7 protein (residues 1-88). Put plainly: HPV1a E7 small-molecule binders, primary screen, biochemical, small-molecule microarray, residues 1-88, 635 nm (AID 1129). The following applies: small-molecule microarray binding, fluorescence 635 nm; higher = more signal.
Test [13] deals with Focal adhesion kinase 1 (Homo sapiens) (UniProt Q05397). Put plainly: small-molecule microarray binders of FAK, primary screen, biochemical, 635/667 nm fluorescence, BSA, DTT (AID 1130).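 Further: composite of spot emission at 667 nm and signal to noise over triplicate slides.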 The settings on record: PTK2 binding, 635 nm fluorescence, higher = more signal.
The test system of test [14] is Fibrinogen (Alexa647-labelled). Put plainly: fibrinogen binders on compound microarrays, profiling panel, artefact control for SMM control-protein annotation, biochemical, small-molecule microarray, 635/667 nm fluorescence (AID 1131).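 Further: z-score merges 667 nm fluorescence with per-spot signal-to-noise over triplicate slides.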 The following applies: fibrinogen-A647 binding fluorescence, higher = more signal.
In test [15] the target is Follistatin (Homo sapiens) (UniProt P19883). Nature of the test: follistatin binders on small-molecule microarrays, primary screen, biochemical, small-molecule microarray, 635/667 nm fluorescence (AID 1132). The settings on record: FST binding, 635 nm fluorescence, higher = more signal.
Test [16] has as its target Fibroblast growth factor 2 (Homo sapiens) (UniProt P09038). Nature of the test: FGF2 binders on small-molecule microarrays, primary screen, biochemical, small-molecule microarray, 635/667 nm fluorescence (AID 1133). The following applies: small-molecule microarray binding, FGF2, fluorescence 635/667; higher = more signal.
The nature of test [17]: mitochondrial membrane potential change in A549 cells, profiling panel, cell-based, JC-1 fluorescence, basal, 24 h, 100 nL (AID 1138).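 Further: A549 lung adenocarcinoma cells under basal conditions with no added stimulus; test concentration not given here.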 The settings on record: higher = more signal.
For test [18], the system named is Lefty1. Put plainly: Lefty1 binders on small-molecule microarrays, primary screen, biochemical, small-molecule microarray, 635/667 nm fluorescence (AID 1139). The settings on record: small-molecule microarray binding, fluorescence 635/667; higher = more signal.
Test [19] relates to wheat germ agglutinin (Triticum aestivum), Alexa647-labelled. Put plainly: wheat germ agglutinin binders on compound microarrays, profiling panel, artefact control for SMM control-protein annotation, biochemical, small-molecule microarray, 635/667 nm fluorescence (AID 1140).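 Further: score merges 667 nm feature emission with signal to noise over triplicate slides.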 The settings on record: WGA-A647 binding, 635 nm fluorescence, higher = more signal.
The target in test [20] is Luciferin 4-monooxygenase (Photinus pyralis) (UniProt P08659). Put plainly: firefly luciferase enzyme inhibitors, primary screen, biochemical, luminescence, purified enzyme, 2006 set (AID 1141).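 Further: cell-free assay with purified firefly luciferase at 100 ng per well in PBS; test concentration not given here.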 The settings on record: SteadyGlo luminescence, 30 min, higher = more signal, called active from +8 up or from −8 down.
Sequence of Luciferin 4-monooxygenase (Photinus pyralis) (P08659 whole entry, looked up): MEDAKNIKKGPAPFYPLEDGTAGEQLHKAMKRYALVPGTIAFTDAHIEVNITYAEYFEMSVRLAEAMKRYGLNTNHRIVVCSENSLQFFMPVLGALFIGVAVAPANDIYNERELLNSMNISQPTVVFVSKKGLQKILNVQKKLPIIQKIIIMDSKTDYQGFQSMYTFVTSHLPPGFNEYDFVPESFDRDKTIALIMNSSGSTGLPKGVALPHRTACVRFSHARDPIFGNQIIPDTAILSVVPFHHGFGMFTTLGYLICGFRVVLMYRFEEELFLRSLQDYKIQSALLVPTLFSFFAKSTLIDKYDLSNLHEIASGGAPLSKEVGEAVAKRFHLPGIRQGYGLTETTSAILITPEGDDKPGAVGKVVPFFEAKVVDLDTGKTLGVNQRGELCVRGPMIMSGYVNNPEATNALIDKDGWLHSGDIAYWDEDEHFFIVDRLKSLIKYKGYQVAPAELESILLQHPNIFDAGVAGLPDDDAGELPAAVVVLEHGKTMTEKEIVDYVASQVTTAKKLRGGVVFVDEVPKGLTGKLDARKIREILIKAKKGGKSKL

Sequence of Albumin (Bos taurus) (P02769 whole entry, looked up): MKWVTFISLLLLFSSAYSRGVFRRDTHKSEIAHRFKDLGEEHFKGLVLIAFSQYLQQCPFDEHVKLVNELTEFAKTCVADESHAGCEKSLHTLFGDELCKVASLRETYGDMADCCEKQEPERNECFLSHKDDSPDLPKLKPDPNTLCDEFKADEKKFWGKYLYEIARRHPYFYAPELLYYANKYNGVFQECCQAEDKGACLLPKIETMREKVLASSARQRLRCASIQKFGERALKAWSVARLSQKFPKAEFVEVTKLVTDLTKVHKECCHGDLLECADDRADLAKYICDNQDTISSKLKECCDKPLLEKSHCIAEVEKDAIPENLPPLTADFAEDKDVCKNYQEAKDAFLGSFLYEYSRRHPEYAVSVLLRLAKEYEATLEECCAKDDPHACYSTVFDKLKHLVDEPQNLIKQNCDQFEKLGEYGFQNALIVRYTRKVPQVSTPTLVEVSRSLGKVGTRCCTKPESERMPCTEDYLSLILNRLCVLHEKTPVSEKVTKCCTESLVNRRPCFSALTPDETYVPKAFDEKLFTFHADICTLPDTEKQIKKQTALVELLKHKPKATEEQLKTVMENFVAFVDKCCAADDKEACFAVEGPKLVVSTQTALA
Sequence of Focal adhesion kinase 1 (Homo sapiens) (Q05397 whole entry, looked up): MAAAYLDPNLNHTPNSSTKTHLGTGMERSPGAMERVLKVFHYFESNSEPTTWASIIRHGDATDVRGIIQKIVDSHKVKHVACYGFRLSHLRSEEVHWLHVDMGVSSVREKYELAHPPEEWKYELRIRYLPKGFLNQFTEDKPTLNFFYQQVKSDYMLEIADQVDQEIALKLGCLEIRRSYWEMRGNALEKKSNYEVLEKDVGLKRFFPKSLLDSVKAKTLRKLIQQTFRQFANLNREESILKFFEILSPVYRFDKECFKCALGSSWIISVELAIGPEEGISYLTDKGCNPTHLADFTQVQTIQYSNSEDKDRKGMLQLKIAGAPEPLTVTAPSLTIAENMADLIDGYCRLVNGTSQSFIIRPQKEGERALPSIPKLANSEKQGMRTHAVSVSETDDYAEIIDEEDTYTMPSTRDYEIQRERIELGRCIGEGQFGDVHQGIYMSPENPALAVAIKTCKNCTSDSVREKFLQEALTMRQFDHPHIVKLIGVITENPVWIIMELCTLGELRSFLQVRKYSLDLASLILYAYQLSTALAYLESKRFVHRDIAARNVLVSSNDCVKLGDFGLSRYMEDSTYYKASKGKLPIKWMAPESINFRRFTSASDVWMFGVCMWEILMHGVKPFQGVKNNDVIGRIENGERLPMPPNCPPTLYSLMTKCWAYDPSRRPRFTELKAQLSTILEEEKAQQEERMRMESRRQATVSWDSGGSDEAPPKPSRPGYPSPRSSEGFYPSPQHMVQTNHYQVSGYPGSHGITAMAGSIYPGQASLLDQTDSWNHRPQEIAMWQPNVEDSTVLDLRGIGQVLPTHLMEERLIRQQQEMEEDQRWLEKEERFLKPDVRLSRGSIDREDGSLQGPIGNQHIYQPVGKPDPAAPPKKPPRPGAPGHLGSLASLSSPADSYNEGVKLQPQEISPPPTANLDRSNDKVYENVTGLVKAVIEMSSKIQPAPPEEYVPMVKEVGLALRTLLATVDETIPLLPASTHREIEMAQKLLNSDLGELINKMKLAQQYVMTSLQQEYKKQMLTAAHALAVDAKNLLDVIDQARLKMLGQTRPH
Sequence of Fibroblast growth factor 2 (Homo sapiens) (P09038 whole entry, looked up): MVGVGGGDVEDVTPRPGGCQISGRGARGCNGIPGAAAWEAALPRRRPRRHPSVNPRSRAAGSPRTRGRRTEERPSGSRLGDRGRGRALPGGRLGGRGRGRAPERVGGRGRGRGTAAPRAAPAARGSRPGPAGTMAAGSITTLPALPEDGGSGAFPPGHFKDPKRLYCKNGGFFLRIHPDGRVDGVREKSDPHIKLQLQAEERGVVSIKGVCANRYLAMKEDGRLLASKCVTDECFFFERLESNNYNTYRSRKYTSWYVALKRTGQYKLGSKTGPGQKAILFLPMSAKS
Sequence of Concanavalin-A (Canavalia ensiformis) (P02866 whole entry, looked up): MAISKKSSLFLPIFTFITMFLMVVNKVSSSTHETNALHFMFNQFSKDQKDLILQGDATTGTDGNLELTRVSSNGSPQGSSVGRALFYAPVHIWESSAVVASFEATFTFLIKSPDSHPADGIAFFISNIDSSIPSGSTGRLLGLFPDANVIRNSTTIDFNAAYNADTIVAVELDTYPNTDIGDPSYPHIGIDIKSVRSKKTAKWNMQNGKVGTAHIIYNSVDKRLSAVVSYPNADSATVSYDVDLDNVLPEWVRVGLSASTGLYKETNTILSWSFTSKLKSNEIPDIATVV
Sequence of Follistatin (Homo sapiens) (P19883 whole entry, looked up): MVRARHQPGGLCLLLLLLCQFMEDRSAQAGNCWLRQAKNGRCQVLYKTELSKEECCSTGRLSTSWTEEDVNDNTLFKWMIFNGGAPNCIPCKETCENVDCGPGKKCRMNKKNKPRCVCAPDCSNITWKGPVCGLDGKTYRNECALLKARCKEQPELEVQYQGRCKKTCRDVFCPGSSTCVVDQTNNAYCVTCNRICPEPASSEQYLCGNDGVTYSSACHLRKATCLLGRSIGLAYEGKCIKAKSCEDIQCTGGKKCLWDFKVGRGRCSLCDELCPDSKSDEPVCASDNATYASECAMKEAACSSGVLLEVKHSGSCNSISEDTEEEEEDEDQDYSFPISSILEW

On to `CC=CC(O)C1C=CC2C(=O)N(c3ccccc3)C(=O)C2N1Nc1ccc(C(C)C)cc1` (stereo not given), for which the composite z-score in [1] was 0.98; in test [3], 0.271; in [4] it was 0.0751; in test [5] it was 0.641; in test [6] it was 3.26; in test [7], 0.3. For the same compound, the composite z-score stood at 1.3 in [8]; 0.0045 in test [9]; 1.11 in [10]; 0.585 in test [11]; 1.2 in test [12]; 0.777 in [13]. In addition, the composite z-score stood at 0.831 in test [14]; 1.12 in [15]; 0.133 in test [16]; 0.0518 in test [18]; 1.32 in test [19]. Moreover, the composite Z-score in test [2] was 0.609 (inactive). The z-score in test [17] is -0.723; in test [20] it was -0.959 (inactive).

As to `COCCCNC(=O)[C@@]1(c2ccc([N+](=O)[O-])cc2)CC(=O)N(CC23CC4CC(CC(C4)C2)C3)[C@@H]1c1ccc(CO)cc1`, the composite z-score in test [1] was 0.197; in test [3], 0.204; in test [4], -0.117; in test [5] it was 0.43; in test [6], 0.726; in test [7], 0.375. Moreover, the composite z-score came out at 1.28 in test [8]; 0.556 in test [9]; 1.08 in test [10]; 0.344 in test [11]; 1.18 in test [12]; 0.745 in test [13]. Moreover, the composite z-score in test [14] came to 0.799; in test [15], 1.27; in test [16], 1.62; in [18] it was 0.983; in test [19], 0.203. For the same compound, the composite Z-score in [2] was 0.324 (inactive). Also, the z-score in [17] was 0.846; in test [20], 0.183 (inactive).

`CC(C)c1ccc(NN2C(C(O)c3c(F)cccc3Cl)C=CC3C(=O)N(c4ccccc4)C(=O)C32)cc1` (stereo not given): the composite z-score turned out to be 0.913 in test [1]; 0.704 in [3]; 0.395 in [4]; 0.187 in test [5]; 2.26 in test [6]; 0.584 in test [7]. For the same compound, the composite z-score in [8] was 1.14; in test [9], -0.297; in test [10], 1.11; in test [11], 0.825; in test [12], 1.13; in [13], 0.823. For the same compound, the composite z-score in [14] was 0.935; in [15] it was 1.02; in test [16] it was -0.0904; in test [18], -0.0553; in test [19], 0.959. Further, the composite Z-score in test [2] is -0.193 (inactive). Also, the z-score is -1.27 in test [17] and -1.12 (inactive) in [20].

Consider `Cc1c(NC(=O)CC#N)c(=O)n(-c2ccccc2)n1C`, for which the composite z-score in test [1] was 0.407; in test [3] it was 0.0876; in test [4] it was -0.193; in test [5], -0.064; in test [6] it was 0.0776; in test [7], 0.037. The composite z-score in [8] amounted to 0.529; in [9], 0.563; in test [10], 0.0636; in test [11], 0.514; in test [12], 0.469; in [13], 0.616. Besides, the composite z-score in test [14] is 0.134; in test [15], 0.116; in [16], 0.291; in [18], 0.645; in test [19], 0.114. Further, in [2], the composite Z-score was 0.676 (inactive). Further, the figures for the z-score in test [17] and in test [20] were 0.385 and 0.551 (inactive), respectively.

With `COc1ccc(C(O)C2C=CC3C(=O)NC(=O)C3N2Nc2ccccn2)cc1OCc1ccccc1` (stereo not given), the composite z-score in [1] was 0.68; in [3] it was 0.089; in [4], -0.0308; in [5] it was 0.855; in [6], 1.76; in test [7], 0.759. For the same compound, the composite z-score in [8] was -0.255; in [9] it was 0.0961; in test [10] it was 0.212; in test [11] it was 0.834; in test [12], 0.502; in [13], -0.0511. Further, the composite z-score is 0.816 in test [14]; -0.101 in [15]; -1.37 in test [16]; -0.168 in test [18]; 0.532 in test [19]. For the same compound, in [2], the composite Z-score was 0.0296 (inactive). In addition, the z-score in [17] was 1.73; in [20] it was 0.24 (inactive).
